Measured values as given in PubChem BioAssay (EPA / NIEHS).
Results filed as inconclusive are left out. Calls of active or inactive are those of the source. Rule for the calls, unless noted: active = hit-call score of the fitted dose curve at least 0.9, where 1 is the maximum; inconclusive = response in the unintended direction; inactive = score below 0.9.

How the values were obtained:
[1] = system: Thyroperoxidase (TPO), gene 54314; assay: CCTE_Simmons_AUR_rTPO: CCTE's Amplex UltraRed Assay for Thyroperoxidase (TPO) Inhibition, Simmons Lab (AID 2283662);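 note: potency for loss of signal meaning inhibition of peroxidase activity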
Method in brief: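 Rat thyroid microsomes (5 ug protein) with 25 uM Amplex UltraRed and 300 uM H2O2 in 200 mM phosphate buffer, 30 min at 37C in dark; fluorescence 544/590 nm. Eight concentrations, 5 nM–87.5 uM final, 0.5% DMSO, triplicate biological replicates.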

[2] = CCTE_Simmons_CellTiterGLO_HEK293T: Viability Assessment in CCTE's Assays for Thyroperoxidase (TPO) Inhibition, Simmons Lab (AID 2283665)
Method in brief: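 HEK293T, 10 000 cells/well, DMEM + 1% FBS; 8-pt titration 5 nM–87.5 uM [final], 0.5% DMSO; 24 hr, 37C, 5% CO2; CellTiter-Glo luminescence; n=3 biological replicates.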

[3] = Tanguay_ZF_120hpf_TR_legacy: (Legacy) Oregon State University Tanguay Lab 120 Hour Post-fertilization zebrafish Assay for Touch Response (AID 2283667)
Method in brief: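 Tropical 5D wild-type zebrafish embryos statically exposed to 120 hpf at 28°C, sealed and dark-covered, 0.64% DMSO final; touch response scored as present/absent by brightfield microscopy at 120 hpf. Trimethyltin chloride 5 uM positive control; dead embryos not scored.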

[4] = CEETOX_H295R_MTT_cell_viability: Viability Assessment in the CeeTox HT-H295R MTT Assay (AID 2283718; active = hit-call score of the fitted dose curve at least 0.9, where 1 is the maximum; inactive = score below 0.9;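 for AC50: curve fitted both ways so AC50 may mark viability loss or gain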)
Method in brief: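 Human H295R adrenal cells, prestimulated 48 h with 10 uM forskolin, were exposed 48 h to chemicals in 0.1% DMSO. Viability was measured in the same wells by MTT (0.5 mg/ml, 4 h, 37 C), absorbance 570/650 nm, as percent of controls.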

[5] = Tanguay_ZF_120hpf_ActivityScore_legacy: (Legacy) Oregon State University Tanguay Lab 120 Hour Post-fertilization zebrafish Assay Score for Activity (AID 2283742)
Method in brief: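 Dechorionated Tropical 5D embryos, one per well from 6 hpf, statically exposed to 120 hpf at 28 °C in 0.64% DMSO. Mortality and malformations scored binary by brightfield microscopy; activity score combines 18 endpoints, fitted positively versus DMSO.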

[6] = system: Thyroperoxidase (TPO), gene 445522; assay: CCTE_Simmons_GUA_TPO: CCTE's Guaiacol Assay for Thyroperoxidase (TPO) Inhibition, Simmons Lab (AID 2283750)
Method in brief: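 Porcine thyroid microsomes (25 ug) in 200mM potassium phosphate, preincubated 30 s at 37C with compound (8 concentrations, 5 nM–87.5 uM) and 35mM guaiacol; 1mM H2O2 starts reaction. Absorbance change at 450nm over first 80 s; loss of signal versus DMSO, three replicates.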

[7] = target: Luciferin 4-monooxygenase (Photinus pyralis) (UniProt P08659); assay: CCTE_Simmons_QuantiLum_inhib_2: CCTE's Firefly Luciferase Inhibition Assay, Simmons Lab (AID 2283767)
Sequence of Luciferin 4-monooxygenase (Photinus pyralis) (P08659 whole entry, looked up): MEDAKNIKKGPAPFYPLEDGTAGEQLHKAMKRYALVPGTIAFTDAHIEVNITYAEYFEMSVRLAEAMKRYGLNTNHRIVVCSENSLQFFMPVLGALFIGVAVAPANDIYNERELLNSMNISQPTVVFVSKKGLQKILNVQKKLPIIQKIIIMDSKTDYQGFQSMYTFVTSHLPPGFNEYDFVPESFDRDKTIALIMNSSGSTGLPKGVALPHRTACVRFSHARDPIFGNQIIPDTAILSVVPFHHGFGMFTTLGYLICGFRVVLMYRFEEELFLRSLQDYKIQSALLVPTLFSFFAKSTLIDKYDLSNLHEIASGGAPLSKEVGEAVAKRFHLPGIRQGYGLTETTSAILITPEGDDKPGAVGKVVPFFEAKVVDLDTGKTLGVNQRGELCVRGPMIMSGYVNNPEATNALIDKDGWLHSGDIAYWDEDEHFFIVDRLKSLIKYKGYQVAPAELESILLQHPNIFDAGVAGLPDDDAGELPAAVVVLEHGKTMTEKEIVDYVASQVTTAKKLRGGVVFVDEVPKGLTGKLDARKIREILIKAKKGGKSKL
Method in brief: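 Luminescence loss relative to DMSO vehicle defines inhibition; detection reagent containing 150 uM D-luciferin and 147 uM dATP (final, pH 7.8) is injected immediately before each read. Enzyme is preincubated with an 8-point titration (5 nM–87.5 uM final) for 30 min at 37C.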

[8] = STM_H9_OrnithineISnorm_perc: Stemina devTOX quickPredict H9 human embryonic stem cell (hESC)-based Assay for Ornithine (ORN) Metabolite Biomarker, Normalized (AID 2283712; active = hit-call score of the fitted dose curve at least 0.9, where 1 is the maximum; inactive = score below 0.9;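 note: ornithine released into spent medium during last day measured by mass spectrometry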)
Method in brief: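 H9 human embryonic stem cells kept pluripotent receive test chemical over 72 h, refreshed daily by media exchange. Media from the closing 24 h is deproteinized and analysed by UPLC-HRMS on an amide column; ornithine signal is scaled to labelled standard and vehicle.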

[9] = STM_H9_CystineISnorm_perc: Stemina devTOX quickPredict H9 human embryonic stem cell (hESC)-based Assay for Cystine (CYSS) Metabolite Biomarker, Normalized (AID 2283713; active = hit-call score of the fitted dose curve at least 0.9, where 1 is the maximum; inactive = score below 0.9)
Method in brief: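 H9 hESC, pluripotent; compound 72h, re-dosed q24h with medium change. Last-24h medium → 40% acetonitrile deproteinization → UPLC-HRMS. CYSS area / C13-CYSS standard, then % of 0.1% DMSO median.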

[10] = STM_H9_OrnCyssISnorm_ratio: Stemina devTOX quickPredict H9 human embryonic stem cell (hESC)-based Assay for Ornithine (ORN):Cystine (CYSS) Ratio (AID 2283714)
Method in brief: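 Undifferentiated H9 hESCs exposed 72 h, media and compound replaced every 24 h; final 24-h conditioned media deproteinized and analysed by UPLC-HRMS against C13 spike-ins. Value is the internal-standard-normalized ORN/CYSS ratio versus 0.1% DMSO.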

[11] = ArunA_CellTiter_hNC: Viability Assessment in the ArunA Biomedical's Oris Neural Crest (hNC) Cell Migration Assay (AID 2283752)
Method in brief: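 Cell titer was measured with the CellTiter Aqueous One reagent after 72 h of chemical dosing. Cells were H9-derived embryonic neural crest stem cells seeded on Matrigel, 60,000 per well, and given 16 h at 37C beforehand.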

[12] = ArunA_CellTiter_hNP: Viability Assessment in the ArunA Biomedical's Oris Neural Crest (hNC) Cell Migration Assay (AID 2283753)
Method in brief: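 H9-derived hNP1 neuroprogenitors, 60,000/well on Matrigel, cultured 16 h, then 72 h chemical exposure in test medium. Cell titer via CellTiter Aqueous One; positive-direction fit vs DMSO.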

[13] = ArunA_Migration_hNP: ArunA Biomedical's Oris Neuroprogenitor (hNP) Cell Migration Assay (AID 2283754)
Method in brief: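 Human H9-derived hNP1 neuroprogenitors on Matrigel with LIF/bFGF, plated around seeding stoppers for 16 h at 37C; stoppers removed at start of 72 h chemical exposure. Calcein-AM staining, fluorescence 494/517 nm in detection zone; loss-of-signal vs DMSO; cytochalasin D control.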

[14] = ArunA_Migration_hNC: ArunA Biomedical's Oris Neural Crest (hNC) Cell Migration Assay (AID 2283755)
Method in brief: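 Human H9-derived neural crest stem cells, 60,000/well on Matrigel, 16 h at 37C, then 72 h chemical exposure after seeding-stopper removal. Migration into detection zone read as calcein-AM fluorescence (ex494/em517), relative to DMSO.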

[15] = ArunA_NOG_NucleusCount: ArunA Biomedical's Neurite Outgrowth (NOG) Assay for Nucleus Count (AID 2283756)
Method in brief: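 Human H9-derived differentiated neurons were exposed for 48 h right after seeding. Hoechst-stained nuclei gated by size and intensity were counted by automated high-content imaging as viable neurons. Loss of signal vs DMSO.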

[16] = read-out: Cytochrome P450 (CYP24A1_1), CYP24A1 (gene 1591); assay: LTEA_HepaRG_CYP24A1_1: Life Technologies and Expression Analysis (LTEA) Assay for Cytochrome P450 (CYP24A1_1) using HepaRG (AID 2283671; active = hit-call score of the fitted dose curve at least 0.9, where 1 is the maximum; inactive = score below 0.9); conditions: mRNA level, 48 h; actives raise or lower the signal
Method in brief: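 Differentiated human HepaRG cells in serum-free induction medium, exposed 48 h in duplicate to eight half-log concentrations from 100 uM top, 0.5% DMSO. Transcript measured by TaqMan qRT-PCR, normalised to ACTB, GAPDH, POLR2A; bidirectional fitting versus DMSO.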

Nc1cc2c3c(c1)C(c1ccccc1)=N[C@@H](NC(=O)c1cccnc1)C(=O)N3CC2
AC50 [1]: 23.1 µM (active)
outcome [2]: inactive
outcome [3]: inactive
outcome [4]: inactive
outcome [5]: inactive
outcome [6]: inactive
outcome [7]: inactive

CC(Cl)(Cl)C(=O)O
outcome [3]: inactive
outcome [5]: inactive

CCOC(=O)c1ccccc1N
outcome [4]: inactive

CCN(CC)c1ccccc1
outcome [3]: inactive
outcome [5]: inactive

CCCCC(CC)COP(=O)(Oc1ccccc1)Oc1ccccc1 (centres undefined)
outcome [8]: inactive
outcome [9]: inactive
outcome [10]: inactive
outcome [11]: inactive
outcome [12]: inactive
outcome [13]: inactive
outcome [14]: inactive
outcome [15]: inactive

CC(C)(C)OOC(C)(C)C
outcome [16]: inactive
outcome [5]: inactive

CCOS(=O)(=O)OCC
outcome [3]: inactive
outcome [5]: inactive

CN(C)C(=O)Cl
outcome [3]: inactive
outcome [5]: inactive

CSC(C)(C)C=NO
outcome [3]: inactive
outcome [5]: inactive

CO/N=C(/C(=O)OC)c1ccccc1COc1ccccc1C
AC50 [4]: 5.04 µM (active)

N#Cc1c(-c2ccc(Cl)cc2)[nH]c(C(F)(F)F)c1Br
AC50 [4]: 0.289 µM (active)

CCCCOCCOP(=O)(OCCOCCCC)OCCOCCCC
outcome [4]: inactive

CCOP(=S)(OCC)SCn1nnc2ccccc2c1=O
outcome [4]: inactive

c1nc[nH]n1
outcome [3]: inactive
outcome [5]: inactive

CCCCc1ccccc1
outcome [3]: inactive
outcome [5]: inactive

CC(Cc1ccc(OCC(=O)O)cc1)NCC(O)c1csc(C(F)(F)F)n1 (centres undefined)
outcome [3]: inactive
outcome [5]: inactive

CCCCN(CCCC)N=O
outcome [3]: inactive
outcome [5]: inactive

Cc1ccc([N+](=O)[O-])cc1C
outcome [5]: inactive

CCOP(=S)(OCC)SCS(=O)(=O)CC
outcome [4]: inactive

ClC(Cl)(Cl)c1ccccc1
outcome [5]: inactive

CCOP(=S)(NC(C)C)Oc1ccccc1C(=O)OC(C)C (centres undefined)
outcome [4]: inactive

Oc1ccc(I)cc1
outcome [4]: inactive

CC(=O)c1ccc(-c2ccccc2)cc1
outcome [4]: inactive

O=P1(N(CCCl)CCCl)NCCCO1 (centres undefined)
outcome [5]: inactive

CC(C)Nc1ccc(Nc2ccccc2)cc1
outcome [4]: inactive

COP(N)(=S)OC
outcome [4]: inactive

c1cc2c3c(cccc3c1)CC2
outcome [3]: inactive
outcome [5]: inactive

ClC(Cl)=C(c1ccc(Cl)cc1)c1ccccc1Cl
outcome [4]: inactive

O=[N+]([O-])c1ccc(Cl)c(Cl)c1
outcome [3]: inactive
outcome [5]: inactive

Nc1ccc([N+](=O)[O-])cc1Cl
outcome [4]: inactive

CCOc1ccc(C(C)(C)COCc2cccc(Oc3ccccc3)c2)cc1
outcome [4]: inactive
outcome [5]: inactive

OCC1CO1 (centres undefined)
outcome [3]: inactive
outcome [5]: inactive
